Each structure is given as a SMILES string. Active and inactive are the calls of the source. The rule behind the calls is not given here.

Sequence of Pantothenate synthetase (Mycobacterium tuberculosis (strain ATCC 25618 / H37Rv)) (P9WIL5 whole entry, looked up): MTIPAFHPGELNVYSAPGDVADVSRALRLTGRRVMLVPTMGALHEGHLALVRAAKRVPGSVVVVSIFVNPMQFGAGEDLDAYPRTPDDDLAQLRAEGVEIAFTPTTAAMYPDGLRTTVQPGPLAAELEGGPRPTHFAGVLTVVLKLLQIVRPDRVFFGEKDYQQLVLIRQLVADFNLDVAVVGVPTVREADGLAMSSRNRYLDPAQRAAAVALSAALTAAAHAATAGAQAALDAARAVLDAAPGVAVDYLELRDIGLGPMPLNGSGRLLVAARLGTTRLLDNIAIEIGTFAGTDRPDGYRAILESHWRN

The assay addresses Pantothenate synthetase (Mycobacterium tuberculosis (strain ATCC 25618 / H37Rv)) (UniProt P9WIL5). In words: Coupled enzyme confirmation of inhibitors against recombinant Mtb PanC (AID 375).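 Note: 0% = full reaction with vehicle and 100% = no enzyme background.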 As to conditions: coupled enzyme assay; at 10 µM, stronger effect = higher value.
For `COc1ccc(NC(=O)CN(c2cc(C)cc(C)c2)S(=O)(=O)c2c(C)noc2C)cc1OC`, the inhibition was 0% (inactive).

Take `O=C(COC(=O)C1(c2ccccc2F)CCCC1)NC1CCS(=O)(=O)C1` (stereo not given): the inhibition was 3% (inactive).

`O=C(NCC1CCCO1)C1CCC(CNS(=O)(=O)c2ccccc2)CC1` (stereo not given): the inhibition was 5% (inactive).

Turning to `CCOC(=O)N1CCC(NC(=O)CCc2c(C)nc3c(c(C)nn3C(C)(C)C)c2C)CC1`, the inhibition is 7% (inactive).

On to `CCN1CCN(Cc2nc3c(c(=O)n(C)c(=O)n3C)n2CC(=O)c2ccccc2)CC1`, for which the inhibition was 2% (inactive).

Take `CCN(CC)S(=O)(=O)c1ccc(NC2c3ccccc3C(=O)N2CCN2CCOCC2)cc1` (stereo not given): the inhibition was 0% (inactive).

In the case of `O=C(Nc1ccon1)c1cc(-c2ccccc2)nc2ccccc12`, the inhibition is 0% (inactive).

For the compound `CCC1Oc2ccccc2N(CC(=O)Nc2ccc(OC)cc2OC)C1=O` (stereo not given), the inhibition is 0% (inactive).

As to `COC(=O)Nc1sc2c(c1C(=O)N1CCOCC1)CCC(C)C2` (stereo not given), the inhibition was 0% (inactive).

As for `O=C(NC1=NCCS1)NC12CC3CC(CC(C3)C1)C2`, the inhibition is 2% (inactive).

With `Cc1ccc(CSC2=NCCN2C(=O)C2CC2)cc1`, the inhibition is 2% (inactive).

For `Cc1cc(C)c2c(n1)sc1c(N3CCOCC3)ncnc12`, the inhibition was 5% (inactive).

Regarding `c1ccc(Cn2nnc3c(N4CCCCCC4)ncnc32)cc1`, the inhibition is 7% (inactive).

For `CC(=O)/C(C[N+]1(C)CCCCC1)=N\O`, the inhibition was 3% (inactive).

Consider `COC(=O)CC1C(=O)NCCN1C(=O)NC1CCCCC1` (stereo not given), for which the inhibition is 1% (inactive).

For the compound `CCOCC(=O)Nc1nc2ccc(OC)cc2s1`, the inhibition was 0% (inactive).

Take `O=C(Cn1c(=O)oc2ccccc21)N1CCN(c2ccccc2)CC1`: the inhibition was 0% (inactive).

As for `COc1ccc(N2CCN(Cc3nc4c(c(=O)n(C)c(=O)n4C)n3Cc3ccccc3C)CC2)cc1`, the inhibition is 7% (inactive).

For the compound `O=C(CN1C(=O)CCSc2ccccc21)Nc1ccc2c(c1)OCO2`, the inhibition is 2% (inactive).

Take `CCN(CC)CCOC(=O)c1cccc(OC)c1`: the inhibition is 0% (inactive).

For `COc1ccc(N2CCN(C(=O)CSc3ncnc4c3cnn4-c3ccccc3C)CC2)cc1`, the inhibition is 0% (inactive).

For the compound `Nc1nc(-c2ccc(Cl)cc2)nn1C(=O)c1cccnc1`, the inhibition is 0% (inactive).

For the compound `CCN(CC)c1ccc(NC(=O)c2cncc(Br)c2)cc1`, the inhibition was 0% (inactive).

Turning to `CCCC(=O)Nc1ccc2oc(-c3cccnc3)nc2c1`, the inhibition is 0% (inactive).

Regarding `CCOC(=O)N1CCN(C(=O)c2ccc3nc4ccsc4c(=O)n3c2)CC1`, the inhibition was 2% (inactive).

On to `CCOC(=O)N1CCC(N2C(=O)c3ccccc3C2Nc2cccnc2)CC1` (stereo not given), for which the inhibition was 4% (inactive).

With `CCOC(=O)N1CCN(Cc2nc3c(c(=O)n(C)c(=O)n3C)n2Cc2ccc(F)cc2)CC1`, the inhibition was 2% (inactive).

Regarding `COC(=O)c1ccc(-c2ccc(CNCC(O)c3ccccc3)o2)cc1` (stereo not given), the inhibition was 1% (inactive).

Take `Nc1c(C(=O)NCCN2CCOCC2)c2nc3ccccc3nc2n1-c1ccc2c(c1)OCO2`: the inhibition was 1% (inactive).

For `COc1ccc(CN(CC(=O)NCC2CCCO2)C(=O)CCC(=O)Nc2cc(C)on2)cc1` (stereo not given), the inhibition was 0% (inactive).

Regarding `CCC(CC)C1C(C#N)=C(N)Oc2n[nH]c(C)c21` (stereo not given), the inhibition was 0% (inactive).

Turning to `Cc1cccc(-n2ncc3c(NCc4cccnc4)ncnc32)c1`, the inhibition is 7% (inactive).

`COc1cccc(C(=O)N2CCCC(c3nc(-c4cccs4)no3)C2)c1` (stereo not given): the inhibition was 0% (inactive).

Take `COc1ccc(C(=O)Nc2cccc(C)c2)cc1S(=O)(=O)N1CCOCC1`: the inhibition was 1% (inactive).

As for `Cc1ccc(NC(=O)CN(c2ccc3c(c2)OCO3)S(=O)(=O)c2c(C)n[nH]c2C)cc1`, the inhibition was 1% (inactive).

On to `COc1ccc2cc(CN(CCO)C(=O)c3ccc(Br)cc3)c(=O)[nH]c2c1`, for which the inhibition is 14% (inactive).

In the case of `O=C(O)CCc1ccc(-c2ccccc2)n1CC(=O)O`, the inhibition is 0% (inactive).

Regarding `O=C1C2C3C=CC(C3)C2C(=O)N1Cc1ccccc1` (stereo not given), the inhibition was 6% (inactive).

Take `CCN1CCN(C(=O)Cn2ncc3ccsc3c2=O)CC1`: the inhibition is 0% (inactive).

Regarding `CCOc1ccc(C2C(C(=O)OC)=CN(CCOC)C=C2C(=O)OC)cc1`, the inhibition is 4% (inactive).

What is called inhibition is the drop in the measured response relative to a control, in per cent.

(Values after PubChem BioAssay.)
